Screening data as filed in PubChem BioAssay.
Shown are actives, neighbours in structure and some others; about 2% of the full set was active somewhere.
Platelet DG rel: platelet dense granule release activity. inhibition, %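 (compounds screened at 7.5 µM in platelet-rich plasma)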. human platelet-rich plasma, SFLLRN dense granule ATP release, luminescence. hit rate 0.22% among 300,000;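 active = mean replicate score, as percent of positive control, at or above 50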
SKKanGAS inh: blocks kanamycin growth of S. pyogenes SKKanGAS strain; inhibition, % at 7.5 µM; hit rate 1.3% among 300,000; BacTiter-Glo, 6 h;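 active = mean replicate score, as percent of positive control median, at least 50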;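 note: strain carries kanamycin resistance gene driven by streptokinase promoter and grows in 40 µg/ml kanamycin; loss of luminescence reflects streptokinase promoter inhibition or plain growth inhibition; 0% = median of DMSO wells and 100% = positive control at its reference dose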
PolyA inhibitor: blocks polyadenylation in yeast reporter cells. S. cerevisiae SKY197-pL101 polyadenylation reporter, beta-gal luminescence; efflux-impaired pdr1/pdr3 knockout yeast; score 100 = 6 SD above DMSO. activity score, % at 12 µM. hit rate 0.02% among 300,000. AID 1875;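 active = lowest replicate activity score at least 50, where 100 means six control SD above control mean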;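 note: yeast exposed to compound for 9 h at 30 °C; higher score means more reporter readthrough which indicates perturbed polyadenylation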
Yeast superoxide: yeast age-related superoxide inhibition as caloric restriction mimetic. hit rate 0.18% among 330,000. superoxide response (% of plate mean), % at 10 µM. S. cerevisiae aged cells, superoxide DHE fluorescence; stronger effect = lower value;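 active = superoxide response under a set limit, about three screen SD below normal, cut at about 65% in these data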;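 note: yeast aged for seven days with compound at 30 °C before DHE staining; 100% = average MFI of all compound-treated wells on the plate with controls excluded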
Calb FLC: affects C. albicans growth with fluconazole. C. albicans CaCi-2 (fluconazole-resistant clinical isolate) + fluconazole, Alamar Blue growth, 48 h. growth inhibition, % (test concentration not listed). hit rate 0.57% among 300,000;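 active = growth inhibition above about 58% in most replicates, limit read from the data, passing the limit was not always enough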;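 note: all wells also contain fluconazole at 8 µg/ml as a sub-toxic cotreatment; 0% = median of DMSO wells and 100% = median of geldanamycin control wells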
An asterisk follows results filed as active; ? = inconclusive; . = not tested or not shown.

SMILES	Platelet DG rel	SKKanGAS inh	PolyA inhibitor	Yeast superoxide	Calb FLC
Cc1cccc(-n2[nH]c3c4c(ccc3c2=O)C(=O)c2ccccc2C4=O)c1	20	80*	-18	124	-2
O=[N+]([O-])c1ccc(/C=C/c2ccncc2)cc1	-7	-7	?	62*	6
CCCNC(=O)C(Cc1ccc(I)cc1)NC(=O)C1CC1 (stereo unspecified)	.	.	.	127	.
Cc1onc(-c2c(F)cccc2Cl)c1C(=O)Nc1ccc(Cl)c(S(=O)(=O)N(C)C)c1	.	.	.	116	.
O=C(/C=C/c1cccc([N+](=O)[O-])c1)Nn1c(-c2ccccc2F)nc2ccccc2c1=O	4	4	-1	101	-38
CCOC(=O)N1CCC(N2C(=O)c3ccccc3C2Nc2cc(OC)c(OC)c(OC)c2)CC1 (stereo unspecified)	64*	-1	-6	92	7
COc1ccc(NC(=O)C(OC(=O)c2cnccn2)c2ccccc2)cc1Cl (stereo unspecified)	-10	8	21	119	-7
NC(=S)NNC(=O)Nc1cccc(Cl)c1	15	-2	10	96	5
COc1ccc(C2=NOC(Cn3nc(C(=O)NCc4cccc(C(F)(F)F)c4)cc3-c3ccccc3)C2)cc1 (stereo unspecified)	0	8	-1	98	-5
O=C1Nc2ccccc2Nc2ncccc21	61*	-7	12	96	-3
OCC1OC(n2cnc3c(NC4CCCCC4)ncnc32)C(O)C1O (stereo unspecified)	42	-2	6	86	-5
Cc1cccc(-c2ocnc2C(=O)N2CCN(C(=O)c3cccs3)CC2)c1	14	1	-5	86	1
O=C(NNc1nc(-c2ccccc2)cs1)c1cccs1	13	22	1	72	7
Cc1ccccc1N1CCN(S(=O)(=O)c2nnc(NC(=O)c3ccco3)s2)CC1	3	51*	-37	96	4
O=C1c2ccccc2C(=O)N1CSc1nnc(Nc2ccccc2F)s1	-7	-2	-9	61*	11
COc1ccccc1NC(=O)Nc1nc(CC(=O)Nc2cc(F)ccc2F)cs1	8	82*	15	103	1
Cc1ccc2c(c1)C1CN(C)CCC1N2Sc1ccccc1[N+](=O)[O-] (stereo unspecified)	1	-7	15	93	97*
Cc1cc(NC(c2cccnc2)c2ccc3cccnc3c2O)no1 (stereo unspecified)	-3	23	-6	87	-5
CCn1nc(C(=O)N2CCN(Cc3nc4ccccc4s3)CC2)c2ccccc2c1=O	.	.	.	84	.
Cc1nc2ccc(C(=O)N/N=C/c3cc([N+](=O)[O-])ccc3O)cc2[nH]1	-3	-9	8	93	1
CC(=O)N1N=C(c2ccc(Cl)cc2)CC1c1ccco1 (stereo unspecified)	1	2	-6	99	-3
COc1ccc(O)c(/C=N/NC(=S)Nc2cccc(S(=O)(=O)N(C)C)c2)c1	-4	-2	-11	88	-4
CCc1nnc(NC(=O)CN2C(=O)N(C)C3(CCCCC3)C2=O)s1	.	.	.	94	.
COc1cccc2sc(Nc3nnc(-c4cccs4)o3)nc12	1	92*	4	89	-7
S=C(NNc1ccnc2cc(Cl)ccc12)Nc1ccc(Cl)cc1Cl	6	71*	-8	101	19
SMILES	Platelet DG rel	SKKanGAS inh	PolyA inhibitor	Yeast superoxide	Calb FLC
COc1ccc(O)c(/C=N/NC(=O)c2ccc(OCc3cccc(Br)c3)cc2)c1	-1	11	-3	80	63*
O=C1CN2C(=Nc3ccc(Cl)cc3C2c2ccccc2)CN1 (stereo unspecified)	0	3	3	112	88*
O=C(CN1C(=O)NC2(CCCC2)C1=O)NNC(=O)c1ccc(Br)cc1	2	-2	-6	101	4
Cc1ccccc1OCC(=O)Nc1ccccc1N1CCC(C)CC1	1	82*	8	93	-3
Cc1cccc(C)c1OCC(=O)NNC(=S)NC(=O)C1CC1	-46	95*	-3	105	76*
O=C(O)c1cccc(Nc2c([N+](=O)[O-])c(=O)oc3ccccc23)c1	3	-5	6	64*	-8
COc1ccc(C(=O)N/N=C/c2ccc3cccc(O)c3n2)cc1	-3	16	-6	106	23
COCCn1c(=O)[nH]c(=O)c2cc(C(=O)c3cc(Cl)ccc3O)cnc21	0	11	0	100	89*
O=C(/C=C/c1ccccc1)NC(NC(=S)Nc1cc(Cl)ccc1Cl)C(Cl)(Cl)Cl (stereo unspecified)	-5	52*	10	106	-8
COc1cccc(C(=O)NC(=S)N2CCN(c3ccc(C(F)(F)F)cc3[N+](=O)[O-])CC2)c1	-8	70*	0	107	1
